Screening data as filed in PubChem BioAssay.
RGS7-Gao: RGS7-Galphao binding modulators, primary screen, biochemical, multiplexed bead flow cytometry; actives lie on both sides; Guanine nucleotide-binding protein G(o) subunit alpha (Homo sapiens), P09471; 220,000 tested, 0.35% active; binding response (% of control), % at 10 µM; AID 1439, 2008; in the data active = binding response below about 49% or above about 150%;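 also: fluorescent Galphao held in activated GDP-AlF4 state binding bead-coupled RGS7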
Target sequence (P09471 whole entry, looked up): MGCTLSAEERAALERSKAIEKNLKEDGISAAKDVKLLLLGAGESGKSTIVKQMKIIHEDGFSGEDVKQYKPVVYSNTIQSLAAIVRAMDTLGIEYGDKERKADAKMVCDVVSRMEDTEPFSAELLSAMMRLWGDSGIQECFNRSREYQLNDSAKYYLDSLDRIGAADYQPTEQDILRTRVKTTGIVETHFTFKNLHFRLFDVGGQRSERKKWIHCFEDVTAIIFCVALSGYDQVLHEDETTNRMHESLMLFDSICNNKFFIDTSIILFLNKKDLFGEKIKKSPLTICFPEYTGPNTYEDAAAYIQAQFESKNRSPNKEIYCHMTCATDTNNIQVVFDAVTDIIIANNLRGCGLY
RGS8-Gao reg: RGS8-Galphao binding modulators, primary screen, biochemical, multiplexed bead flow cytometry | actives lie on both sides | response (percent of control binding), % at 10 µM | 220,000 tested, 0.34% active | AID 1423, 2008; in the data active = response below about 60% or above about 140%; inactive = in between;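 also: Galphao activated as the GDP aluminium fluoride complex binding bead-coupled RGS8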
RGS16-Gao: modulators of RGS16 binding to Galphao, primary screen, biochemical, human proteins, multiplexed bead flow cytometry; Regulator of G-protein signaling 16 (Homo sapiens) + Guanine nucleotide-binding protein …; bead-based flow cytometry RGS16-Galphao binding, fluorescence; actives lie on both sides; binding response (% of control), % at 10 µM; 220,000 tested, 0.38% active; AID 1441, 2008;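 also: Galphao activated by GDP with aluminum fluoride before binding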
RGS4-Gao reg: modulators of RGS4 binding to Galphao, primary screen, biochemical, multiplexed bead flow cytometry. Guanine nucleotide-binding protein G(o) subunit alpha (Homo sapiens), P09471. actives lie on both sides. binding response (% of control), % at 10 µM. 220,000 tested, 0.33% active. AID 1415, 2008; in the data active = binding response below about 49% or above about 150%; inactive = in between;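 also: fluorescent Galphao activated with aluminum fluoride binding bead-coupled RGS4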
GSH fluor: compound fluorescence on glutathione beads, profiling panel, artefact control, biophysical, 488/530 nm, flow cytometry; GSH beads flow cytometry, compound fluorescence 488/530 nm; active compounds read high; fluorescence (KMESF) at 10 µM; 190,000 tested, 0.25% active; AID 1776, 2009; in the data active = fluorescence above about 89;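 also: glutathione beads carrying GST-tagged Bcl family fusion proteins plus one bare bead set; values are compound well signal with DMSO vehicle wells as background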
Avidin bead fluor: green autofluorescence of compounds with avidin beads – biophysical, 488/530 nm, flow cytometry, artefact control, profiling panel | 220,000 tested, 0.38% active | compound fluorescence 488/530 nm; active compounds read high | fluorescence (KMESF) at 10 µM | AID 1775, 2009; in the data active = fluorescence above about 47
RGS4-Gao HTS: modulators of RGS–Galpha-o binding, primary screen, biochemical, multiplexed beads, flow cytometry, RGS4/7/8/16/19 | shares compounds with RGS16-Gao | multiplexed bead flow cytometry | RGS4–Galpha-o binding response, % at 10 µM | 1,600 tested, 99% active | AID 1504, 2009;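 also: fluorescently labeled Galpha-o bound to GDP with aluminium fluoride binding biotinylated RGS beads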
Target sequence (P09471 whole entry, looked up): as above
Target sequence (P49798 whole entry, looked up): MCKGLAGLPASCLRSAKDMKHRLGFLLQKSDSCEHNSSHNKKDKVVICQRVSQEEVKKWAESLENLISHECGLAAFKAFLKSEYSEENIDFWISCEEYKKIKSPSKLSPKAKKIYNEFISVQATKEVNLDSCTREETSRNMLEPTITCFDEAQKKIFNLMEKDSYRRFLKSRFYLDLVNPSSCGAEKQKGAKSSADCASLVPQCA
Biotin-avidin: disruption of biotin probe capture by avidin, counter-screen for RGS protein interaction modulators, biochemical, flow cytometry, bead-based. shares compounds with RGS16-Gao. streptavidin beads, fluorescein-biotin binding. inhibition, % at 10 µM. 1,700 tested, under 10 active. AID 1783, 2009;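 active = inhibition above 50%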;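 also: median green fluorescence of gated singlet beads compared with DMSO control wells; 0% = DMSO wells and 100% = complete loss of bead fluorescence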
RGS8-Gao single: RGS8-Galphao binding modulators, confirmation, biochemical, multiplexed bead flow cytometry, single concentration. shares compounds with RGS16-Gao. bead-based flow cytometry RGS8-Galphao binding, fluorescence; actives lie on both sides. binding response (% of control), % at 10 µM. 1,700 tested, 3% active; in the data active = binding response below about 72% or above about 130%; inactive = in between;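 also: Galphao activated as GDP AlF4 complex before binding bead RGS8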
RGS7-Gao single: RGS7-Galphao binding modulators, confirmation, biochemical, multiplexed bead flow cytometry, single concentration | 1,700 tested, 7.8% active | AID 1837, 2009 | bead-based flow cytometry RGS7-Galphao binding; actives lie on both sides | response (percent of control binding), % at 10 µM | shares compounds with RGS16-Gao; in the data active = response below about 75% or above about 130%; inactive = in between;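 also: fluorescent Galphao activated with GDP and aluminum fluoride binding bead-coupled RGS7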
RGS16-Gao conf: modulators of RGS16-Galphao protein binding, confirmation, biochemical, single concentration, multiplexed bead flow cytometry | 1,700 tested, 4% active | response (% of control binding), % at 10 µM | AID 1838, 2009 | shares compounds with RGS16-Gao | bead-based flow cytometry; actives lie on both sides; in the data active = response below about 74% or above about 130%; inactive = in between;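 also: Galphao activated as the GDP aluminium fluoride complex binding bead-coupled RGS16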
RGS4-Gao confirm: modulators of RGS4-Galphao protein binding, confirmation, biochemical, single concentration, multiplexed bead flow cytometry | shares compounds with RGS16-Gao | actives lie on both sides | binding response (% of control), % at 10 µM | 1,700 tested, 4% active | AID 1840, 2009; in the data active = binding response below about 74% or above about 130%; inactive = in between
RGS19-Gao conf: regulators of RGS19-Galphao binding, confirmation, biochemical, single point, multiplexed bead flow cytometry. shares compounds with RGS16-Gao. AID 1841, 2009. 1,700 tested, 5% active. response (percent of control binding), % at 10 µM. bead-based flow cytometry RGS19-Galphao binding; actives lie on both sides; in the data active = response below about 50% or above about 160%; inactive = in between;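 also: 100% = no compound control and 0% = blank background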
The depositor's hits bear a star; [ ] = another dose, or the depositor's remark. Shown are actives, neighbours in structure and some others; about 1.2% of the full set was active somewhere. Unless noted, no rule for the calls is given here.

How did CC(C)(C)NC(=O)COC(=O)CCC(=O)c1ccc(Cl)cc1 do in these assays?
RGS7-Gao: 22.1*; RGS8-Gao reg: 20.6*; RGS16-Gao: 15.0*; RGS4-Gao reg: 25.1*; GSH fluor: 23; Avidin bead fluor: 5; Biotin-avidin: -0.2; RGS8-Gao single: 100.3; RGS7-Gao single: 106.0; RGS16-Gao conf: 101.5; RGS4-Gao confirm: 104.5; RGS19-Gao conf: 99.9

How did CCOc1ccc(C(=O)Nc2ccccc2N2CCCC2)cc1 do in these assays?
RGS7-Gao: 117.4; RGS8-Gao reg: 113.5; RGS16-Gao: 115.3; RGS4-Gao reg: 116.4; GSH fluor: 27; Avidin bead fluor: 6

Results for COC(=O)Nc1cc([N+](=O)[O-])ccc1OC ?
RGS7-Gao: 111.6; RGS8-Gao reg: 103.5; RGS16-Gao: 101.4; RGS4-Gao reg: 101.0; GSH fluor: 11; Avidin bead fluor: 19

How did COC(=O)c1c(-c2ccc(C(C)(C)C)cc2)csc1NC(=O)C1C2CCC(O2)C1C(=O)O (configuration not stated) do in these assays?
RGS7-Gao: 125.2; RGS8-Gao reg: 75.3; RGS16-Gao: 5.6*; RGS4-Gao reg: 93.6; GSH fluor: 10; Avidin bead fluor: 3; RGS4-Gao HTS: 93.6*; Biotin-avidin: 2.8; RGS8-Gao single: 83.7; RGS7-Gao single: 135.2*[activator]; RGS16-Gao conf: 73.3*; RGS4-Gao confirm: 96.4; RGS19-Gao conf: 75.7

How did COc1cccc(-n2c(=O)n(Cc3ccccc3)c(=O)c3[nH]cnc32)c1C do in these assays?
RGS7-Gao: inconclusive; RGS8-Gao reg: 98.6; RGS16-Gao: 96.5; RGS4-Gao reg: 97.3; Avidin bead fluor: 5

How did CCc1nnc(NC(=O)c2cc(S(=O)(=O)N3CCN(c4ccccc4)CC3)ccc2Cl)s1 do in these assays?
RGS7-Gao: 100.0; RGS8-Gao reg: 101.0; RGS16-Gao: 101.5; RGS4-Gao reg: 103.6; GSH fluor: 61; Avidin bead fluor: 14

Results for COc1ccccc1N1CCN(S(=O)(=O)c2ccc3c4c(cccc24)C(=O)N3C)CC1 ?
RGS7-Gao: -3.9*; RGS8-Gao reg: 15.6*; RGS16-Gao: -18.9*; RGS4-Gao reg: -21.1*; GSH fluor: 31; Avidin bead fluor: -3; Biotin-avidin: 1.3; RGS8-Gao single: 101.0; RGS7-Gao single: 104.5; RGS16-Gao conf: 102.5; RGS4-Gao confirm: 104.4; RGS19-Gao conf: 103.8

How did CCOC(=O)c1ccc[n+](CC(=O)c2ccccc2)c1 do in these assays?
RGS7-Gao: 113.2; RGS8-Gao reg: 54.4*; RGS16-Gao: 13.8; RGS4-Gao reg: 114.5; GSH fluor: 14; Avidin bead fluor: 4; RGS4-Gao HTS: 114.5*; Biotin-avidin: 0.4; RGS8-Gao single: 100.2; RGS7-Gao single: 100.4; RGS16-Gao conf: 102.1; RGS4-Gao confirm: 99.2; RGS19-Gao conf: 99.2

How did c1ccc(C2CCC(N3CCNCC3)CC2)cc1 (configuration not stated) do in these assays?
RGS7-Gao: 121.8; RGS8-Gao reg: 140.6*[activator]; RGS16-Gao: 250.0*[activator]; RGS4-Gao reg: 120.0; GSH fluor: 10; Avidin bead fluor: 6; RGS4-Gao HTS: 120.0*; Biotin-avidin: -1.3; RGS8-Gao single: 103.3; RGS7-Gao single: 94.1; RGS16-Gao conf: 97.3; RGS4-Gao confirm: 93.3; RGS19-Gao conf: 102.5

How did CCOC(=O)c1ccc(NC2OC(=O)c3ccccc32)cc1 (configuration not stated) do in these assays?
GSH fluor: 17; Biotin-avidin: 1.7; RGS8-Gao single: 103.8; RGS7-Gao single: 109.1; RGS16-Gao conf: 105.8; RGS4-Gao confirm: 102.9; RGS19-Gao conf: 106.9

What do the screens show for `CCOC(=O)/C(=N\Nc1ccccc1)S(=O)(=O)c1ccccc1`?
GSH fluor: 40; Biotin-avidin: 1.1; RGS8-Gao single: 102.1; RGS7-Gao single: 98.7; RGS16-Gao conf: 100.1; RGS4-Gao confirm: 97.8; RGS19-Gao conf: 101.4

Results for FC(F)(F)c1cnc(N2CCCN(C(=S)Nc3ccccc3)CC2)c(Cl)c1 ?
RGS7-Gao: inconclusive; RGS8-Gao reg: 99.9; RGS16-Gao: 92.9; RGS4-Gao reg: 95.1; Avidin bead fluor: 2

What do the screens show for `O=C1c2cccc3c([N+](=O)[O-])ccc(c23)C(=O)N1CCc1ccccn1`?
RGS7-Gao: inconclusive; RGS8-Gao reg: 97.5; RGS16-Gao: 96.3; RGS4-Gao reg: 96.3; Avidin bead fluor: 8
